Results filed as inconclusive are left out. Values without a mark were called inactive. Active and inactive are the calls of the source. The call rests on the fitted dose curve; in most records, active means well fitted inhibition curve with a large enough effect; inconclusive means small, poorly fitted or top-dose-only effect; inactive means flat fitted curve, though single readings scatter. Where a SMILES comes first, the peptide text is derived from it. The star is where a group is joined. Hexanoyl = CCCCCC(=O)*

The values below come from PubChem BioAssay (NCATS).
On the % scale 0 is the no-effect control and ±100 the full control effect.

Phospholipid hydroperoxide glutathione peroxidase GPX4 (Homo sapiens), sequence (P36969 whole entry, looked up): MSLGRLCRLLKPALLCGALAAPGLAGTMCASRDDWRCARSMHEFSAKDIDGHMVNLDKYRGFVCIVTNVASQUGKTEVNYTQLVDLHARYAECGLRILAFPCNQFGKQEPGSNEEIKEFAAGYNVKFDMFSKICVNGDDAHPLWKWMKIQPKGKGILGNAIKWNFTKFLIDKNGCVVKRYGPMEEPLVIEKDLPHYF

The experiment concerns the target Phospholipid hydroperoxide glutathione peroxidase GPX4 (Homo sapiens) (UniProt P36969). Put plainly: Primary qHTS Assay for Inhibitors of Recombinant Selenoprotein Glutathione Peroxidase 4 (GPX4) (AID 1845192). Further: nearly all actives have a fitted effect of over 65% in size. To be noted: recombinant GPX4, GR-coupled NADPH fluorescence, 15 min; series mostly up to 27.8 µM; activity change, negative = inhibition: at the top concentration. The procedure, abridged:
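NADPH consumption followed by fluorescence at 340/450 nm, t=0 and after 15 min at room temperature. Reaction started with cumene hydroperoxide (0.5 mM final) after 30 min compound–GPX4 preincubation; final 200 nM GPX4, 100 nM GR, 1 mM GSH, 0.5 mM NADPH.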
Consider `C=C1CC[C@]2(C(=O)O[C@@H]3O[C@H](CO)[C@@H](O)[C@H](O)[C@H]3O)CC[C@]3(C)C(=CCC4[C@@]5(C)C[C@H](O)[C@@H](O[C@@H]6O[C@H](C(=O)O)[C@@H](O)[C@H](O)[C@H]6O)[C@](C)(C=O)C5CC[C@]43C)C2C1` (some centres undefined), for which the “activity change, negative = inhibition” value is 3.97% [at 15.3 µM].
Turning to `O=C(O)C1(c2ccc(-c3ccc(Cl)c(Cl)c3)c(F)c2)CC1`, the “activity change, negative = inhibition” value is 8.64% [at 50 µM].
On to `COc1ccc(Oc2c(Cl)cnn(C3c4ccccc4-c4ccccc43)c2=O)cc1`, for which the “activity change, negative = inhibition” value was -12.1% [at 50 µM].
On the same count and under the same terms, the value for `COc1c(-c2ccc(O)cc2)cc(OC)c2c1oc1cc(O)c(OC3OC(CO)C(O)C3O)cc12` (centres undefined) was -14.1%; that for `N=C(N)c1ccc2nc(-c3cc(CC(=O)NC(CC(=O)O)C(=O)O)cc(-c4cc(S(N)(=O)=O)ccc4O)c3O)[nH]c2c1` (centres undefined) was 1.47% [at 50 µM].
Take `CC1=C2CC(=O)C(C)CC/C=C(\C)CC2(O)OC1=O` (centres undefined): the “outcome” value was “inactive [at 50 µM]”.
For the compound `CC1CC(=O)C2C(O)(C1)CC(O)C13OC1c1c(O)cccc1C(=O)C23O` (centres undefined), the “activity change, negative = inhibition” value was -5.57%.
The same measure, in the same setting: as for `C=C(COC(=O)CC(C)C)C1Cc2cc(C(C)=O)ccc2O1` (centres undefined), the figure is -3.76% [at 50 µM]; as for `C/C=C/C=C/C=C/C(=O)O[C@@H]1[C@@H](OC)C2=C(C(=O)N(C(CCC(=O)O)C(=O)O)C2)[C@@]2(C)CCCC(C)(C)[C@H]12` (some centres undefined), 2.65%; as for `CCCCCC(=O)N1CCC[C@H]1C(=O)N[C@@H](Cc1ccc(O)cc1)C(=O)OC` (Hexanoyl-Pro-Tyr-OMe), -3.83% [at 50 µM].
On the same count and under the same terms, as for `CC1OC(OC2C(OC(=O)[C@]34CCC(C)(C)C[C@H]3C3=CCC5[C@@]6(C)CC[C@H](OC7OC(C(=O)O)C(O)C(O)C7O)C(C)(C)C6CC[C@@]5(C)[C@]3(C)CC4O)OC(CO)C2O)C(O)C(O)C1OC1OCC(O)C(O)C1O` (some centres undefined), the figure is -10.5% [at 15.3 µM]; as for `Cc1c(-c2ccc3c(c2)OCO3)oc2ccc(C(O)C(C)O)cc12` (centres undefined), -26.2%; as for `C=C[C@H]1[C@H](O[C@@H]2O[C@H](CO)[C@@H](O)[C@H](O)[C@H]2O)OC=C(C(=O)OC)[C@H]1CCO`, 1.2%.
Still for that read-out and setting: the value for `Cc1cc(CO)c(O)c(C(=O)CC2CC(=O)NC(=O)C2)c1` was -1.36% [at 50 µM]; that for `CC(C)(O)C1CCC2(C)CCCC(C)(O)C2C1` (centres undefined) was -5.47% [at 50 µM].
Consider `C[C@]1(OC(=O)/C=C/c2ccccc2)C[C@@H](O)[C@]2(O)C=CO[C@@H](O[C@@H]3O[C@H](CO)[C@@H](O)[C@H](O)[C@H]3O)[C@@H]21`, for which the “activity change, negative = inhibition” value is -6.05%.
Same read-out and setting: the value for `COC(=O)C1=CO[C@@H](O[C@@H]2O[C@H](CO)[C@@H](O)[C@H](O)[C@H]2O)[C@@H]2[C@@H](C)[C@@H](O)C(O)[C@H]12` (some centres undefined) was 2.75%; that for `CC1(C)C=Cc2c(ccc3c2[N+]([O-])=C2C3(O)CC34NC(=O)C5(CCCN5C3=O)CC4C2(C)C)O1` (centres undefined) was -5.47%; that for `CC(C)c1ccc2c(c1)CCC1[C@](C)(C(=O)O)CCC[C@]21C` (some centres undefined) was -22.5% [at 50 µM].
Regarding `CC(C)(CC(=O)N1CCCC1)NCC(=O)N1C[C@@H](F)C[C@H]1C#N`, the “activity change, negative = inhibition” value was -8.67% [at 50 µM].
The same measure, in the same setting: the value for `CC1(C)CCC2(C(=O)O)CCC3(C)C(=CCC4C5(C)CCC(O)C(C)(CO)C5C(O)CC43C)C2C1` (centres undefined) was -12.5%.
For the compound `CC(C)=CC[C@H]1O[C@]2(O)C([C@H]3CCC4[C@@]5(C)CC[C@H](O[C@@H]6O[C@H](CO)[C@H](O)[C@H](O[C@@H]7O[C@H](CO)[C@@H](O)[C@H](O)[C@H]7O)[C@H]6O[C@@H]6O[C@@H](C)[C@H](O)[C@@H](O)[C@H]6O)C(C)(C)C5CC[C@@]4(C)[C@]3(C)[C@H]2O)[C@@]1(C)O` (some centres undefined), the “outcome” value is “inactive [at 15.3 µM]”.
Regarding `N[C@@H](CCNCc1ccc(Cl)cc1)C(=O)N1CCCCC1`, the “activity change, negative = inhibition” value is -0.174% [at 50 µM].
On the same count and under the same terms, as for `O=C(OCC(O)CO[C@@H]1O[C@H](C(=O)O)[C@@H](O)[C@H](O)[C@H]1O)c1ccccc1` (some centres undefined), the figure is 0.967%; as for `CC(C)c1cc2c(c(O)c1O)[C@@]13CCCC(C)(C)C1[C@@H](O)[C@@H]2OC3=O` (some centres undefined), -8.54%.
Still for that read-out and setting: the value for `CC(=O)c1ccc(O[C@@H]2OC[C@@H](O)[C@H](O)[C@H]2O[C@]2(CO)O[C@H](CO)[C@@H](O)[C@@H]2O)c(O)c1` was -8.86%.
Still for that read-out and setting: the value for `O=C(Nc1ccccc1)Nc1ccc(-c2ccc(C(=O)C3CCCC3C(=O)O)cc2)cc1` (centres undefined) was -5.45% [at 50 µM].
Take `CC(C)(O)C1OC1C1=CC(=O)C2(C)OC2C1O` (centres undefined): the “outcome” value was “inactive [at 50 µM]”.
For the compound `COC(=O)C(Cc1ccccc1)NC(=O)c1ccccc1` (centres undefined), the “activity change, negative = inhibition” value was -14.3% [at 50 µM].
Same read-out and setting: the value for `COc1cc(CO)cc(OC)c1O[C@@H]1O[C@H](CO)[C@@H](O)[C@H](O)[C@H]1O` was 2.24%.
Turning to `CCc1cc(CC[C@]2(C3CCCC3)CC(O)=C(Cc3nc4nc(C)cc(C)n4n3)C(=O)O2)cc(CC)n1`, the “outcome” value is “inactive [at 50 µM]”.
Take `C[C@@H]1O[C@@H](O[C@@H]2[C@@H](O)[C@H](O[C@H]3[C@H](O[C@H]4CC[C@@]5(C)C(CC[C@]6(C)C5CC=C5[C@@H]7CC(C)(C)CC[C@]7(C(=O)O[C@@H]7O[C@H](CO)[C@@H](O)[C@H](O)[C@H]7O)CC[C@]56C)C4(C)C)O[C@H](C(=O)O)[C@@H](O)[C@@H]3O)OC[C@H]2O)[C@H](O)[C@H](O)[C@H]1O` (some centres undefined): the “activity change, negative = inhibition” value is -0.625% [at 15.3 µM].
The same measure, in the same setting: as for `COc1ccc([C@H]2OC[C@H]3[C@@H]2CO[C@@H]3c2ccc(O[C@@H]3O[C@H](CO)C(O)[C@H](O)[C@H]3O)c(OC)c2)cc1OC` (some centres undefined), the figure is 3.62%.
Still for that read-out and setting: the value for `COCCCc1sc(-c2ccccc2)nc1C(=O)Nc1ccccc1-c1nc2cc(CN3CCCC3)cnc2s1` was -9.14%.
Still for that read-out and setting: the value for `CC(=O)NC(Cc1ccccc1)C(=O)NC(C(=O)O)C(C)C` (stereo not drawn) (Ac-Phe-Val-OH; configuration not given here) was -12.3% [at 50 µM]; that for `C=C[C@H]1[C@H](O[C@@H]2O[C@H](CO)[C@@H](O)[C@H](OC(=O)/C=C/c3ccc(O)c(OC)c3)[C@H]2O)OC=C2C(=O)OCC[C@]21O` was -1.84%; that for `CN1C(=O)N(c2cc(Cl)cc(Cl)c2)C(=O)[C@@]1(C)Cc1ccc(Br)cc1` was -11.1% [at 50 µM].
Turning to `C[C@H](/C=C/[C@@]1(O)[C@H](C)CC(=O)CC1(C)C)O[C@@H]1O[C@H](CO[C@@H]2OC[C@@H](O)[C@H](O)[C@H]2O)[C@@H](O)[C@H](O)[C@H]1O`, the “activity change, negative = inhibition” value is -0.406%.
Still for that read-out and setting: the value for `COC(=O)C1=COC(O[C@@H]2O[C@H](CO)[C@@H](O)[C@H](O)[C@H]2O)[C@@H]2[C@@](C)(O)[C@@H](OC(=O)/C=C/c3ccccc3)C[C@]12O` (some centres undefined) was -5.93%.
